Screening data: PubChem, National Center for Advancing Translational Sciences (NCATS)
CtBP-E1A inh – CtBP/E1A binding inhibition | AlphaScreen GST-E1A/His-CtBP binding, 1536-well; active compounds read low | AID 651724 | 340,000 tested, 0.49% active | activity change, % (concentration not given with the values); also: % is scaled to controls: 0 for no effect and ±100 for the full control effect
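GST-E1A and His-tagged CtBP (125 nM each as 5X stock) were preincubated with pin-transferred compound for 2 h at 37 °C in the dark, then glutathione donor and nickel acceptor beads were added for 1 h before AlphaScreen reading.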
uPA generation – blocks generation of uPA at the cell surface; cell surface uPA generation assay, qHTS; Potency, µM (highest dose often 38.3 µM), for inactives: at the top dose activity change, negative = inhibition, most hits filed as inhibitors; 330,000 tested, 0.31% active; active = well fitted inhibition curve with a large enough effect; inconclusive = small, poorly fitted or top-dose-only effect; inactive = no such curve, though single readings can be large or run the other way; tested in mouse RAW 264.7 cells; also: potency is read from the fitted curve at half-maximal effect; % is scaled to controls: 0 for no effect and ±100 for the full control effect; nearly all actives have a fitted effect of over 55% in size
Mito fusion yeast – blocks mitochondrial division or promotes mitochondrial fusion; S. cerevisiae fusion-defective mutant growth rescue, CellTiterGlo 48 h; Potency, µM (titrated, usually from 46.1 µM), inactives show top-dose growth rescue (activation), usual class: activators; 320,000 tested, 0.23% active; active = well fitted activation curve with a large enough effect; inconclusive = small, poorly fitted or top-dose-only effect; inactive = no such curve, though single readings can be large or run the other way; also: potency is read from the fitted curve at half-maximal effect; % of control where 0% means no effect; nearly all actives have a fitted effect of over 45% in size
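Temperature-sensitive fusion-defective S. cerevisiae (e.g. fzo1-1, mgm1-5) were grown with compound in YPEG medium (3% ethanol, 3% glycerol) for 48 hours at 37C. Growth rescue was measured as viability by CellTiterGlo luminescence after 10 minutes at ambient.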
MBNL1 CUG block – MBNL1-poly(CUG) RNA binding inhibition; AID 2675; Q9NR56; TR-FRET MBNL1-His/biotin-(CUG)12 binding, 665/545 ratio; Potency, µM (top dose mostly 57.5 µM), for inactives: at the top dose activity change, negative = inhibition, most hits filed as inhibitors; 280,000 tested, 0.036% active; active = well fitted inhibition curve with a large enough effect in the signal ratio, with a control signal flat, not every such curve was filed as active; inconclusive = small, poorly fitted or top-dose-only effect, or effect the other way, or a change in a side signal; inactive = no such curve, though single readings can be large or run the other way; the % refers to the signal ratio; also: potency is read from the fitted curve at half-maximal effect; % is scaled to controls: 0 for no effect and ±100 for the full control effect
Target sequence (Q9NR56 whole entry, looked up): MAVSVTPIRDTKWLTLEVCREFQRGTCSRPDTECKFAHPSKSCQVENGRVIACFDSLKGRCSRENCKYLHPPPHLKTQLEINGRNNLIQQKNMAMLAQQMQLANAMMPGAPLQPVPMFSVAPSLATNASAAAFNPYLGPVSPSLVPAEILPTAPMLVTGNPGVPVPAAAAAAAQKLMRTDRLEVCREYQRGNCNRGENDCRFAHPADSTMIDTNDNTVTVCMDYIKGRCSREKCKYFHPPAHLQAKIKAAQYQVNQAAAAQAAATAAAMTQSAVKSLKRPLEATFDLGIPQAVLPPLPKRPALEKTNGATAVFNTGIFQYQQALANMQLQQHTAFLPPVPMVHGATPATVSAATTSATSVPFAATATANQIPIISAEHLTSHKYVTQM
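Ratiometric TR-FRET (665 over 545 nm, excitation 340 nm) tracks disruption of MBNL1-His/biotin-(CUG)12 complex after 60 min at room temperature, with compounds at 92 nM to 58 uM final.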
Six1-Eya2 blk – inhibitors of human Six1/Eya2 interaction | activity change, % (concentration not given with the values) | AlphaScreen GST-Six1/His-Eya2 binding, biochemical; active compounds read low | AID 651725 | 360,000 tested, 0.56% active; also: % is scaled to controls: 0 for no effect and ±100 for the full control effect
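GST-Six1 + His-Eya2 (5X stock: 250/500 nM); Tris pH 8.0, 300 mM NaCl, 0.05% BSA, 0.02% Tween 20; GSH donor/Ni acceptor beads; 1 h 37 °C dark; AlphaScreen readout.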
* = called active by the depositor; ? = inconclusive; . = no result given; [ ] = another dose, or the depositor's remark. In the library only some 1.1% were active in any assay of this set; here they are far more common. Rule as the data show it, unless noted: active = activity change below about -65%; inconclusive = mostly about -30% to -63%; inactive = weaker than that.

SMILES | CtBP-E1A inh | uPA generation | Mito fusion yeast | MBNL1 CUG block | Six1-Eya2 blk
O=C(CCC(=O)Nc1cc(C(F)(F)F)ccc1Cl)N/N=C\c1cc([N+](=O)[O-])ccc1O | -66.8* | -5.0% | -28.7% | 4.8% | -29.8
COc1ccc2cc([S+]([O-])Cc3ncc(C)c(OC)c3C)nc2c1 | . | . | 6.3% | . | .
O=C1Cc2c([nH]c3ccc(Br)cc23)-c2ccccc2N1 | 0.0 | -6.9% | 7.31µM* | . | 8.1
Cc1csc(NC(=O)c2sc3nc(-c4cccs4)ccc3c2N)n1 | -9.3 | -11.9% | 11.2µM* | 35.1% | -0.6
CCn1c2ccccc2c2cc(NC(=O)c3cc(OC)cc(OC)c3)ccc21 | 10.6 | 2.24µM* | 5.2% | -9.3% | -7.9
Cn1c(N)c(C(=O)CSc2ncn[nH]2)c(=O)n(C)c1=O | -18.9 | 0.6% | -1.9% | . | -18.8
C/C(=N\Nc1nnc(C)c(=O)[nH]1)C(=O)O | -87.2* | . | -3.4% | -15.0% | -89.2*
CC(C)C(N)c1csc(Nc2ccc(C(=O)NCCCO)cn2)n1 (stereo not given) | -74.8* | . | . | . | ?
Cc1nnc(SCC(=O)Nc2nccs2)s1 | 1.6 | 3.0% | 0.6% | -8.3% | 3.9
CC1Cc2cc(S(=O)(=O)N3CCCC(C(=O)N4CCCCC4)C3)ccc2N1C(=O)C1CC1 (stereo not given) | . | 6.4% | 0.316µM* | -1.9% | 1.2
NC(Cc1ccccc1)c1csc(Nc2ccc(C(=O)NCCCO)cn2)n1 (stereo not given) | -81.6* | . | . | . | -66.1*
COc1ccc(CN2[C@@H](CC(C)=O)c3ccc(/C=C/C(C)=O)cc3S2(=O)=O)cc1 | 0.0 | ? | . | . | 0.1
CCC(=O)NC(c1ccccc1OC)c1ccc2cccnc2c1O (stereo not given) | ? | -14.1% | -0.4% | -4.0% | -88.4*
COc1ccc2c(c1)C1OCCC1C(c1ccco1)N2 (stereo not given) | -22.1 | 2.51µM* | . | . | -0.9
O=[N+]([O-])c1ccc(NC(c2ccccc2)c2ccc3cccnc3c2O)cc1 (stereo not given) | -19.7 | -9.9% | . | . | -18.3
CC(=O)Oc1ccccc1C1=NN(C(=O)/C=C/c2ccccc2)C(c2ccccc2)C1 (stereo not given) | -12.0 | -15.3% | 15.8µM* | 3.3% | -1.8
CC(=O)N1c2ccccc2N(Cc2ccc(C)cc2C)C(=O)C1(C)C | 4.2 | 7.08µM* | 11.0% | -7.2% | -3.7
O=C(c1cc(COc2ccc(F)cc2Cl)on1)N1CCN(c2cnccn2)CC1 | 3.7 | -15.2% | 1.6% | -7.6% | -10.6
CCN(CC)S(=O)(=O)c1ccc2c(c1)N(CC(=O)NCCc1ccc(OC)c(OC)c1)C(=O)CO2 | . | . | -3.8% | . | .
CCCCC1Cc2[nH]c(=S)[nH]c(=O)c2C(c2cccc3ccccc23)O1 (stereo not given) | 3.2 | . | . | . | -3.9
Cc1c(CC(=O)O)c(=O)oc2c(C)c3occ(-c4ccc(F)cc4)c3cc12 | -72.5* | 1.8% | 32.9% | 0.2% | -28.8
CCOC(=O)/C(=N\Nc1cc(Cl)ccc1Cl)N1CC(C)OC(C)C1 (stereo not given) | . | 12.6% | -0.1% | 1.8% | -3.4
CCc1nc2c(OCC(=O)c3ccc(Cl)cc3Cl)cccn2c1N(C)C(=O)c1cccs1 | -8.1 | . | . | . | -17.9
COc1cccc(/C=N/Nc2snc(SC)c2C#N)c1O | -75.7* | -9.2% | 5.01µM* | -16.8%[11.5 µM] | ?
COC(=O)C1=CN(c2ccc(N3CCOCC3)cc2)C(N)=C(C#N)C1c1ccc(-c2ccccc2)cc1 (stereo not given) | 4.7 | . | . | . | -11.0
SMILES | CtBP-E1A inh | uPA generation | Mito fusion yeast | MBNL1 CUG block | Six1-Eya2 blk
O=C(N/N=C/c1cc([N+](=O)[O-])ccc1O)C1CCCCC1 | -72.7* | -8.2% | 3.0% | 23.1% | -73.9*
O=C(c1c(F)cccc1Cl)N(Cc1ccco1)C1CCS(=O)(=O)C1 (stereo not given) | 3.1 | . | . | . | 8.6
COc1ccc([C@H]2C[C@H](O)[C@@H](n3cc(COC(=O)c4ccccc4)nn3)CN2C(=O)C2CCCCC2)cc1 | 2.2 | . | . | . | -1.0
COc1ccc(CC(=O)NCc2cccs2)cc1OC | -2.0 | 2.1% | -2.7% | -17.4% | -4.9
O=C(COC(=O)c1ccc2c(c1)OCCO2)NCCC1=CCCCC1 | -0.6 | 6.2% | ? | 5.6% | -71.3*
Nc1sc(-c2ccccc2)cc1C(=O)NCCc1c[nH]c2ccccc12 | -27.8 | . | . | . | -12.7
CCn1cc(CN2CCCC(C(=O)Nc3cccc(-n4cccn4)c3)C2)cn1 (stereo not given) | 1.2 | . | . | . | -4.1
N/C(=N\OC(=O)c1ccc(Cl)cc1Cl)c1ccccn1 | 0.1 | 2.82µM* | 14.2% | -7.3% | 7.7
C=CC[C@]12CC=CC(=O)[C@@]1(O)O[C@H](c1ccc(OC)c(OC)c1)[C@H]2C | 3.6 | 7.94µM* | . | . | 5.9
COc1ccc(S(=O)(=O)n2oc(=O)cc2-c2ccccc2)cc1 | -72.8* | -2.4% | -1.6% | 8.5% | -90.2*
CC(C)Cn1nc(C(=O)Nc2nnc(C3CC3)s2)c2ccccc2c1=O | . | -7.5% | 9.0% | . | 2.6
C=CCn1c(NC(=O)c2ccc(Br)o2)c(S(=O)(=O)c2ccccc2)c2nc3ccccc3nc21 | ? | -0.2% | 11.2µM* | ? | -21.4
CC1(C(=O)NS(=O)(=O)c2ccc(Cl)cc2)CCN1C(=O)Cc1ccccc1Cl (stereo not given) | 3.3 | . | . | . | -1.7
CCOC(=O)C1CCN(Cc2ccccc2C(F)(F)F)CC1 | 10.2 | . | 0.3% | -13.4% | 11.8
Cc1cc(=O)oc(C)c1C(=O)NCc1ccccn1 | ? | . | -1.5% | 5.0% | -81.1*
CCc1nc2ccc(C(=O)Nc3ccc(C(N)=O)cc3)cn2c1N(CCC(C)C)CCN(C)C | 0.8 | . | . | . | 1.6
O=c1[nH]cnc2nc(-c3ccccc3)c(-c3ccccc3)nc12 | 1.0 | 1.0% | -2.9% | ? | -0.3
N#Cc1c(SCC(=O)Nc2nncs2)sc2c(O)cc(=O)[nH]c12 | -82.4* | -0.9% | -5.7% | ? | ?
CCCSc1nnc(NC(=O)c2sc3nc(-c4cccs4)ccc3c2N)s1 | 1.4 | 5.3% | 8.7% | 19.3% | -2.2
CCS(=O)(=O)NCC(c1cccnc1)N1CCN(c2ccccc2)CC1 (stereo not given) | 0.0 | -1.0% | -3.9% | -7.2% | 7.4
O=C(NNC(=S)NC(=O)c1ccccc1)c1ccc([N+](=O)[O-])cc1 | . | 4.7% | 3.4% | ? | 5.1
O=C(/C=C/c1ccc(F)cc1)NC(=S)NNC(=O)c1cnccn1 | -81.2* | -2.2% | -1.7% | 9.1% | -90.2*
O=C(/C=C/c1ccc(OC(F)F)cc1)OCC(=O)N1CCN(C(=O)c2ccco2)CC1 | ? | -0.9% | 0.1% | . | -16.9
CCCC[C@]12Cc3cc(C#N)ccc3C(O1)c1c(cc(-c3ccccc3)oc1=O)O2 | . | . | 1.6%[9.22 µM] | 6.9%[11.5 µM] | .
CC(Oc1ccccc1)C(=O)Nc1nnc(S(=O)(=O)N(C)c2ccccc2)s1 (stereo not given) | 2.4 | 2.8% | 12.6µM* | -1.8% | -0.4
O=C(O)c1ccc2c(c1)C(=O)N([C@]1(C(=O)O)C[C@H]1c1ccccc1)C2=O | . | . | -5.0% | . | .
CC(=O)Oc1ccc(C(=O)Nc2ccc(C3(C#N)CCCC3)cc2)cc1 | . | 10µM* | 5.3% | 28.1% | -1.9
